# According to PubChem BioAssay AID1508600 (Functional Genomics Laboratory (NCATS/FGL), 2020):
# In all, about 53,000 sequences went through this assay and about 3,700 (7%) were called active. Shown is part of a subset that was picked to be rich in actives. Unmarked numbers belong to inactive results.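 The calls were made as follows: active = gene knockdowns whose robust z-score for IL-1 alpha signal is at least 2 or at most -2, so actives lie on both sides; inactive = the rest.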
# Assay: Components of the Cytosolic LPS Sensing Pathway: Gene Identification via Genome-wide siRNA Screen;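 also: robust z of the log signal after scaling to non-targeting control siRNA wells of the plate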
# Conditions: RAW264.7 macrophages, IL-1a HTRF, actives lie on both sides, screened at 100 nM (by protocol), cells primed 5 h with Pam3CSK4 first
# Summary of the method: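 Read-out: IL-1a HTRF on supernatant, divided by plate negative-control median ×100, log-transformed and converted to robust z-score. Cells were RAW264.7 given 100 nM siRNA, Pam3CSK4-primed 5 hours, then LipidA-transfected 24 hour.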
row,Sequence,z-score
1,GGAGGUGGAACUGCUGUAUTT against Fam180a,-0.257
2,GGAGCUCUACAUCAUAGACTT against Lhx1,0.579
3,GCAACAAGAGGGCAGAAUGTT against Olfr518,-2.22 (active)
4,GGACGAGGACCAGCUAGAATT against Txn2,-2.07 (active)
5,CGAACAAGCCAUGUUUACATT against Gvin1,0.811
6,CCCAGAGCCAGGUUCAAACTT against AY702103,0.78
7,GGAUGCUCACCUUCAAAUUTT against Il2,2.33 (active)
8,GGAAACAAAAGGAUUUCUGTT against Fbxl13,1.24
9,GGAAAACCCAGGUCAGAAUTT against Serpina9,-1.07
10,GUUCUUUUUCUUCGGUUCCTT against Olfr1020,0.769
11,GGCCAGAGAAGAUUACUUUTT against Ajuba,1.03
12,CGAUGUUGAGGGAUUAUCUTT against Tstd2,-2.25 (active)
13,GGAGAUGAUGCCGUCAUUCTT against Chaf1b,1.97
14,GCUUGCUAAGAUUGAGUAUTT against Cerkl,-0.928
15,CUAUGACACUUGGUUCCAUTT against Nxpe5,1.69
16,GCCUAUCAAUGUGUAUCUUTT against Tcf21,-0.497
17,GCCUACAUAACCUUAAUAUTT against Slc4a10,2.2 (active)
18,CCUACAGAGUACAGAUUAUTT against Atp6v0d1,-0.228
19,CCCUCUCUACGAUGACUCUTT against Parm1,-2 (active)
20,GGUGCUCACGUUUUUCUUATT against B3galnt1,0.348
21,GCAUAACCAAGUGUGAUGCTT against Actrt2,-0.439
22,GGACUGUGAGGCCUAUGAATT against Cd72,-0.1
23,CCACUAAGUCCCAUGCUAGTT against Glycam1,0.188

row,Sequence,z-score
1,GGGCUUGUAGAUGUGCGUATT against Hic2,3.32 (active)
2,CCAAUUCACUUAGGAGCUGTT against Psma4,-2.1 (active)
3,GGCACUACAACGGAACUCATT against Slco5a1,-1.82
4,GCACAAAUAAAGAUAAGAGTT against Uox,-0.178
5,GGACCAGCUGGACAAAAGATT against Zbtb18,0.131
6,GCAGUAAGCUUUUGCUAAATT against Zfp334,1.26
7,GGAUGGGUCAAUGUUCUACTT against V1rb6,0.232
8,CGUAAGUCAGUGAUGCUAUTT against Srp19,1.38
9,CCUUUAAAGGGCAUAUUCATT against Clip1,1.46
10,CCAUCUUCAGCAGUGGAAATT against Rph3al,-1
11,GGCAAGCUUCCAGAUCGAATT against Adam23,0.0113
12,GGCUUCCAAAACAAAUCAATT against Rgn,0.857
13,GGAUCAUUUCUGGCAAGAGTT against Irf7,-0.379
14,CGUAUAAUAACUCCUUAUCTT against Hoxa1,2.17 (active)
15,GGAUCUCGCUGGCAAUAAUTT against Gpr45,-0.222
16,GCAUCAUAAUGGGAUGCUGTT against Qrfp,-0.313
17,GGAAGCAUUCCAAUGGUAGTT against Cyp2c39,-0.532
18,GCGGGUAUGAUGGUACCUUTT against Pomt2,1.39
19,GGAGCCCAGGAAGAUGACATT against Cyp2c54,-3.15 (active)
20,GGUGUAACUCCUUCAUUGATT against Ripor2,-3.12 (active)
21,GGAAAAGAUAGAGUUACUUTT against Lrif1,0.484
22,GGUUAAAUCCCUGAUGUAUTT against Ptdss1,-0.613
23,GGAUAUACAUGGUCUGUUUTT against Naip5,0.318

row,Sequence,z-score
1,GGUCAAUAUUCUUAUGUCCTT against S1pr3,0.245
2,GCAAGUGUAGAUAAAGUAUTT against Msi2,0.751
3,GGGAGCUGAACACAAACACTT against Trav3-3,0.191
4,GAGUGAGCAAAUACCAGUUTT against 1700001J03Rik,2.52 (active)
5,GGCAGAAACCCUUCUAUGUTT against Bmp8a,-1.55
6,GAGCAUCUGUGUAGAAGUGTT against Thrsp,0.786
7,GGGAGUUACUAACCACUUCTT against Gja3,-2.05 (active)
8,GGUCUGUACUUGUUUAGAATT against Vwa3b,0.42
9,GGCUGAAGUUCAUGAUGGCTT against Cd209d,1.7
10,GCACCCAUAUCAACGAGGUTT against Olfr924,0.484
11,GUUGGUUUGUUGACCUCUUTT against Arap2,0.1
12,GCACUGUUCGUUUUUGUUUTT against Astn1,0.275
13,GGAAAAACUGGUCUAUCAATT against Polr3f,1.47
14,GCCCUAUUCCCAACUAUUCTT against Nefl,-0.481
15,GGUUCACUCCUGAUACCACTT against Ddo,1.29
16,GGAAGAAUCGGAUCAAGAUTT against Dpep2,0.153
17,CCAUAAACGACGAAAUGAUTT against Usp11,0.189
18,UUGGCUGCAUUAUCAUGAGTT against Olfr311,-0.419
19,GCCUUAAAAGACCUGACGUTT against Abca8b,2.12 (active)
20,GGAAUGCAGCCAUCCUAUCTT against Mia,0.0985
21,GCAGUUACGUUAGUUAAUATT against Plekha1,1.1
22,GCGGAGGAUAGAGCAAAUUTT against Upf3b,-0.0448
23,GGAACUUCUCAAAAGGCUGTT against Tspoap1,-0.0418
